Assay results reported in PubChem BioAssay (Tox21).
Several values for one entry are separate records, joined by “and”; a condition that tells them apart may be missing. Equal entries are not always repeated. Inconclusive results are not listed. Where a structure was tested more than once in an assay, its records may differ in their call. Activity calls are given as the source filed them. Unless noted, calls come from the whole dose curve.

Legend:
[1] = Nuclear factor erythroid 2-related factor 2/antioxidant responsive element (Nrf2/ARE) small molecule agonists: qHTS cell viability counter screen in human keratinocytes (AID 1919968; active = well fitted curve in the direction sought with a large enough effect in the repeat runs; an effect the other way counts as inactive or inconclusive; note: nearly all actives have a fitted effect of over 55% in size; note: potency is the fitted concentration of half-maximal effect)
How it was run: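 Viability counter-screen: KeratinoSens reporter cells, DMSO-delivered compounds, 23 h at 37 C, CellTiter-Fluor fluorescence.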

[2] = biological target: KiSS-1 receptor (Homo sapiens) (UniProt Q969F8); experiment: Human kisspeptin (KISS1R) small molecule agonists, calcium flux assay in KISS1R-HEK293 cells (AID 1920064; active = well fitted curve in the direction sought with a large enough effect in the repeat runs; an effect the other way counts as inactive or inconclusive)
KiSS-1 receptor (Homo sapiens), sequence (Q969F8 whole entry, looked up): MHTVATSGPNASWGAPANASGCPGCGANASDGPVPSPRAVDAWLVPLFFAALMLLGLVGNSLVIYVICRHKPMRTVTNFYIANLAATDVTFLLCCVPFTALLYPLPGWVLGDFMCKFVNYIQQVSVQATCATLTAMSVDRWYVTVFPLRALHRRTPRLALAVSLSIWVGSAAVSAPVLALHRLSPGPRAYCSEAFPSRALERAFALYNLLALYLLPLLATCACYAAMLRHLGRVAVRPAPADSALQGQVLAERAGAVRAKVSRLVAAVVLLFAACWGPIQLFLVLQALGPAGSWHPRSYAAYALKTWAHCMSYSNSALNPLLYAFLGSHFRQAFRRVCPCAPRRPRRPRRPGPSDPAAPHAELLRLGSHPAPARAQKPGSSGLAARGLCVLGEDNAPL
How it was run: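 Intracellular calcium mobilization in KISS1R-HEK293 cells was recorded by fluorescence (Ex/Em 480/540) for 3 min following compound addition to cells pre-loaded 1 h with calcium dye.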

[3] = G protein-coupled receptor (GPCR) small molecule agonists, calcium flux assay: HEK293 wild type cell line counter screen (AID 1920065)
How it was run: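 In this agonist-mode screen, ATP is the positive control and DMSO the vehicle. Cells grow 18 h before a 1 h dye incubation at 37 C; signal is taken at Ex/Em 480/540 over 3 min.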

[4] = p53 small molecule agonists, cell-based qHTS assay with human liver microsomes (AID 1963577);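 note: p53 response element beta-lactamase reporter cells with liver microsomes plus NADPH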
How it was run: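 Metabolically competent format: test substances, human liver microsomes and NADPH (both 0.5 mg/mL final) incubated with p53RE-bla cells 16 h at 37 C. Beta-lactamase reporter signal then quantified by fluorescence.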

[5] = p53 small molecule agonists, cell-based qHTS assay with rat liver microsomes (AID 1963578)
How it was run: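 Each plate received p53RE-bla cells, then compound, then rat liver microsomes and NADPH (both 0.5 mg/mL final). Plates were held 16 h at 37 C, and beta-lactamase activity was detected with LiveBLAzer over 2 h.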

[6] = p53 small molecule agonists, cell-based qHTS assay with human liver microsomes: qHTS cell viability counter screen (AID 1963579); note: nearly all actives have a fitted effect of over 45% in size; note: potency is the fitted concentration of half-maximal effect
How it was run: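 Tox21 library compounds, delivered from DMSO stocks, were tested on p53RE-bla cells together with 0.5 mg/mL human liver microsomes and 0.5 mg/mL NADPH (final) over 16 h at 37 C; CellTiter-Glo luminescence served as the cytotoxicity measure.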

[7] = p53 small molecule agonists, cell-based qHTS assay with rat liver microsomes: qHTS cell viability counter screen (AID 1963580); note: nearly all actives have a fitted effect of over 45% in size; note: potency is the fitted concentration of half-maximal effect
How it was run: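 p53RE-bla HCT-116 cells were exposed 16 h at 37 C to compounds with rat liver microsomes (0.5 mg/mL) and NADPH (0.5 mg/mL). Viability was measured in the same wells as ATP content by CellTiter-Glo luminescence.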

[8] = p53 small molecule agonists, cell-based qHTS assay: qHTS cell viability counter screen (AID 1963581); note: nearly all actives have a fitted effect of over 45% in size
How it was run: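 Compounds are pinned onto HCT-116 p53RE-bla cells and left 16 h at 37 C. Following the reporter FRET read, ATP is quantified by CellTiter-Glo luminescence after 30 min at room temperature.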

[9] = p53 small molecule agonists, cell-based qHTS assay (AID 1963582; active = well fitted activation curve with a large enough effect in the signal ratio in the repeat runs, not every such curve was filed as active; the % refers to the signal ratio)
How it was run: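 Agonist activity was scored from beta-lactamase FRET fluorescence in p53RE-bla cells treated 16 h at 37 C with compounds in DMSO, substrate incubation being 2 h at room temperature.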

[10] = biological target: 5-hydroxytryptamine receptor 2A (Homo sapiens) (UniProt P28223); experiment: 5-hydroxytryptamine receptor 2A (HTR2A) small molecule antagonists, cell-based qHTS assay (AID 1963586); note: nearly all actives have a fitted effect of over 45% in size
5-hydroxytryptamine receptor 2A (Homo sapiens), sequence (P28223 whole entry, looked up): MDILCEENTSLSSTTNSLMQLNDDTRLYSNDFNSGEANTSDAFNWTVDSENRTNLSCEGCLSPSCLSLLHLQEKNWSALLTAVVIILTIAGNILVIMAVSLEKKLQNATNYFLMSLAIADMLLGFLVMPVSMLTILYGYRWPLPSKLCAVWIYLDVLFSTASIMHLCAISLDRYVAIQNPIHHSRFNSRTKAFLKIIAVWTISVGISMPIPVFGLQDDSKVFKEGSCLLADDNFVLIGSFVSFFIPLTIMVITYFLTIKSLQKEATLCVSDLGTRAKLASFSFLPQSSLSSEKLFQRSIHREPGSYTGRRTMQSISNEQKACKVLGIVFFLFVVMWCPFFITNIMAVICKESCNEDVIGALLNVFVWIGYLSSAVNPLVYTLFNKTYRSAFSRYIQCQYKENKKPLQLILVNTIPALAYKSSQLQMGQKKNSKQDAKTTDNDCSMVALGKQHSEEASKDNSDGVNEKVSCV
How it was run: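 Antagonist-mode intracellular calcium assay: DOI (4 nM) added after 5 min compound pre-incubation at room temperature to dye-loaded HTR2A-CHO cells. Fluorescence followed for 3 min, sampled every second.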

[11] = biological target: 5-hydroxytryptamine receptor 2A (Homo sapiens) (UniProt P28223); experiment: 5-hydroxytryptamine receptor 2A (HTR2A) small molecule agonists, cell-based qHTS assay (AID 1963587); note: nearly all actives have a fitted effect of over 30% in size
How it was run: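 CHO cells stably expressing human HTR2A, plated 18 h, loaded with calcium dye 1 h at 37 C. Agonist mode: compounds added and intracellular calcium fluorescence recorded kinetically for 2 min at 1 sec intervals.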

[12] = biological target: Muscarinic acetylcholine receptor M1 (Homo sapiens) (UniProt P11229); experiment: Cholinergic receptor muscarinic 1 (CHRM1) small molecule antagonists, cell-based qHTS assay (AID 1963588); note: nearly all actives have a fitted effect of over 40% in size; note: potency is the fitted concentration of half-maximal effect
Muscarinic acetylcholine receptor M1 (Homo sapiens), sequence (P11229 whole entry, looked up): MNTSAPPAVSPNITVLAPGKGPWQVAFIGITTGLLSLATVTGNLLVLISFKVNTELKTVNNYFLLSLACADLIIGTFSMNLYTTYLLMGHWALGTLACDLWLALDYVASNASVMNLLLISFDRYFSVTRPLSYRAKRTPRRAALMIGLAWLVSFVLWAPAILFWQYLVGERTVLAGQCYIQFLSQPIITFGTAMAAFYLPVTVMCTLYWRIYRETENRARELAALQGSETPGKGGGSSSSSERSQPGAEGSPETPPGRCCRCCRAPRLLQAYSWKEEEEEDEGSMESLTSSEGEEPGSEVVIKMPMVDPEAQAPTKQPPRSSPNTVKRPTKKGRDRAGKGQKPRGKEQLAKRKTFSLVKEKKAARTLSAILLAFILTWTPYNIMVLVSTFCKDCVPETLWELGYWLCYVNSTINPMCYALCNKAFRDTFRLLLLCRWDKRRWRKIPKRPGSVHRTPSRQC
How it was run: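 CHRM1-CHO calcium-flux assay, antagonist mode. Cells were seeded 18 h, dye-loaded 1 h at 37 C and given compound for 5 min at RT, then acetylcholine was added at 50nM. FDSS fluorescence was read 3 min; 15 concentrations, three runs.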

[13] = biological target: Muscarinic acetylcholine receptor M1 (Homo sapiens) (UniProt P11229); experiment: Cholinergic receptor muscarinic 1 (CHRM1) small molecule agonists, cell-based qHTS assay (AID 1963589); note: nearly all actives have a fitted effect of over 35% in size
How it was run: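 Stable CHRM1-CHO cells (human receptor) were incubated 18 h, dye-loaded for 1 h at 37 C and exposed to test compounds for agonist activity, with calcium-dependent fluorescence followed kinetically.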

[14] = cAMP Responsive Elements (CRE) small molecule agonists, cell-based qHTS assay (AID 1963590)
How it was run: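 FRET-based beta-lactamase readout (LiveBLAzer B/G, 2 h RT) quantified CRE activation in HEK 293T CRE-bla cells after 3 h treatment with DMSO-dissolved compounds.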

[15] = cAMP Responsive Elements (CRE) small molecule antagonists, cell-based qHTS assay (AID 1963591; active = well fitted inhibition curve with a large enough effect in the signal ratio in the repeat runs, not every such curve was filed as active; the % refers to the signal ratio)
How it was run: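 qHTS in CRE-bla HEK 293T cells: compound in DMSO, then 0.25 uM NKH477 (final), 3 h at 37 °C/5% CO2; beta-lactamase FRET read-out after 2 h substrate incubation.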

[16] = biological target: Beta-2 adrenergic receptor (Homo sapiens) (UniProt P07550); experiment: Adrenergic beta2 receptor (ADRB2) small molecule antagonists, cell-based qHTS assay (AID 1963592); note: nearly all actives have a fitted effect of over 50% in size; note: potency is the fitted concentration of half-maximal effect
Beta-2 adrenergic receptor (Homo sapiens), sequence (P07550 whole entry, looked up): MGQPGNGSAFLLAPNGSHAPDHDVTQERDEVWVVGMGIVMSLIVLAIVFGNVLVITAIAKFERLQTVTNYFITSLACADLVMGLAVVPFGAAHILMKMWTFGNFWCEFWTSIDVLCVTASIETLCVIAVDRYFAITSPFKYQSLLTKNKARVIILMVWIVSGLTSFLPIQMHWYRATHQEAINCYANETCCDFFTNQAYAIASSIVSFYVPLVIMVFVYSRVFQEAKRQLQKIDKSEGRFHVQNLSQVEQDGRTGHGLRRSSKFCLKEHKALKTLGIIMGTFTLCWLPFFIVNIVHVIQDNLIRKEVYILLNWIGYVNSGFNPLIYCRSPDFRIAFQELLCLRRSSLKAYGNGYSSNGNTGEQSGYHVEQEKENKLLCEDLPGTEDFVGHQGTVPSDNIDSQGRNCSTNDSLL
How it was run: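 Cells (CHO, stable ADRB2 overexpression) incubated 18-20hr at 37C; compounds added from DMSO; agonist mix (1nM isoproterenol, 100uM IBMX, 25uM Ro-20-1724) added; 0.5hr RT; d2-cAMP and anti-cAMP-cryptate added; 1hr RT; 665/615 nm read.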

[17] = biological target: D(2) dopamine receptor (Homo sapiens) (UniProt P14416); experiment: Dopamine D2 receptor (DRD2) small molecule agonists, cell-based qHTS assay (AID 1963594); note: nearly all actives have a fitted effect of over 35% in size
D(2) dopamine receptor (Homo sapiens), sequence (P14416 whole entry, looked up): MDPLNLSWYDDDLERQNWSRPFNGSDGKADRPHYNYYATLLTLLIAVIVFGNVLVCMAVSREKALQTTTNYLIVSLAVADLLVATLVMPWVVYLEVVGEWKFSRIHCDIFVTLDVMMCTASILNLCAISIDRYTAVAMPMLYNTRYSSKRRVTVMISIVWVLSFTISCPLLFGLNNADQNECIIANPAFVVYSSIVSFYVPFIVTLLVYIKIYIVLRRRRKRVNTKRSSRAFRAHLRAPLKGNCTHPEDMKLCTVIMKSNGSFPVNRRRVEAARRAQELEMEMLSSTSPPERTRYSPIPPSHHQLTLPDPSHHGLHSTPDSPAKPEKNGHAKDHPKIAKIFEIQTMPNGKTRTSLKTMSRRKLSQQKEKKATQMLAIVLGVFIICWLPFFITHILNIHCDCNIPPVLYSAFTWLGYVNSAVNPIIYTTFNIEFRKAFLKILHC
How it was run: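 HEK293 cells stably expressing human DRD2, pre-treated with PDE inhibitor Ro20-1724 (0.1 mM final) and compound 10 min at room temperature, then stimulated with NKH477 (200nM […]) for 30 min. cAMP read by HTRF (665/620 nm).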

[18] = biological target: D(2) dopamine receptor (Homo sapiens) (UniProt P14416); experiment: Dopamine D2 receptor (DRD2) small molecule antagonists, cell-based qHTS assay (AID 1963595; active = well fitted inhibition curve with a large enough effect in the signal ratio in the repeat runs, with a control signal flat; the % refers to the signal ratio)
How it was run: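 Stable D2 receptor HEK293 line, 24 h after seeding. Compound preincubated 10 min, then quinpirole (12 nM) with forskolin analogue NKH477 (200 nM), 30 min, room temperature. Detection by time-resolved FRET of cAMP.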

[19] = biological target: Gonadotropin-releasing hormone receptor (Homo sapiens) (UniProt P30968); experiment: Human gonadotropin-releasing hormone receptor (GnRHR) small molecule agonists, calcium flux assay in GnRHR-HEK293 cells (AID 1920063); note: nearly all actives have a fitted effect of over 35% in size
Gonadotropin-releasing hormone receptor (Homo sapiens), sequence (P30968 whole entry, looked up): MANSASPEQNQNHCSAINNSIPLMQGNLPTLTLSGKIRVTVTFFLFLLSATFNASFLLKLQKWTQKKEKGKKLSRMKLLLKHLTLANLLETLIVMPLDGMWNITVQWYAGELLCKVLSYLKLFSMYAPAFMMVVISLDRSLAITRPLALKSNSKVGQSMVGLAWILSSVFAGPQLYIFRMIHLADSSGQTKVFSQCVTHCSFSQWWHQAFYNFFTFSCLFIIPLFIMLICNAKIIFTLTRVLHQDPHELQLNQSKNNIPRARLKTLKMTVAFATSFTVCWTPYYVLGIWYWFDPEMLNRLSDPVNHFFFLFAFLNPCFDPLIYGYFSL
How it was run: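 Tox21-format agonist screen using human GnRHR-expressing HEK293 cells and a fluorescent calcium dye; kinetic 3-min fluorescence reading after compound addition, 15-point concentration series run in triplicate.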

[20] = biological target: Beta-2 adrenergic receptor (Homo sapiens) (UniProt P07550); experiment: Adrenergic beta2 receptor (ADRB2) small molecule agonists, cell-based qHTS assay (AID 1963593);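 note: CHO cells stably overexpressing human ADRB2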
How it was run: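 CHO cells stably over-expressing ADRB2 were plated overnight at 37C, then dosed with compounds plus a stimulation mix containing 100uM IBMX and 25uM Ro-20-1724 for 0.5hr at room temperature. cAMP was measured by HTRF competition, 1hr.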

Measured: Potency

CCCCCC(C)=O
inactive and 12.9 µM (active): [6]
inactive: [1] | [2] | [3] | [4] | [5] | [8] | [9] | [10] | [11] | [12] | [13] | [14] | [15] | [16] | [17] | [18]
inactive and 28.9 µM (active): [7]

O=S(=O)(O)C(F)(F)F
inactive: [1] | [19] | [3] | [4] | [5] | [6] | [7] | [8] | [10] | [11] | [12] | [13] | [14] | [16] | [20] | [17] | [18]

CCCCCCCCCCCCCCCC(=O)NCCO
inactive: [19] | [2] | [3] | [4] | [5] | [6] | [7] | [8] | [9] | [10] | [11] | [12] | [13] | [14] | [15] | [16] | [20]

Cc1cc(C)c(S(=O)(=O)O)cc1N=Nc1cc(S(=O)(=O)O)c2ccccc2c1O
inactive: [2] | [3] | [4] | [5] | [7] | [8] | [9] | [10] | [11] | [12] | [13] | [14] | [16]
active: [1] 30.6 µM

COc1ccccc1C=O
inactive: [1] | [19] | [4] | [6] | [7] | [8] | [9] | [10] | [11] | [12] | [14] | [15] | [16] | [20] | [17] | [18]

CCCCCCOCCOCCO
inactive: [1] | [19] | [3] | [6] | [7] | [10] | [11] | [12] | [13] | [14] | [15] | [17] | [18]

CCC(C)CO (stereo unspecified)
inactive: [1] | [19] | [3] | [4] | [5] | [6] | [8] | [9] | [10] | [11] | [12] | [13] | [14] | [16] | [17] | [18]

CC(C)CC(C)(O)C#CC(C)(O)CC(C)C (stereo unspecified)
59.9 µM (active) and inactive: [16]
inactive: [1] | [19] | [3] | [4] | [5] | [6] | [7] | [8] | [9] | [10] | [11] | [12] | [13] | [14] | [15] | [20] | [17] | [18]

CCSC(=O)N(CC)CC
inactive: [1] | [19] | [2] | [4] | [5] | [6] | [7] | [8] | [10] | [11] | [12] | [13] | [14] | [15] | [16] | [20] | [17] | [18]

CC(C)(CCC(=O)O)C(=O)O
inactive: [1] | [2] | [3] | [4] | [5] | [8] | [9] | [10] | [11] | [12] | [13] | [14] | [15] | [16] | [17] | [18]

Cc1ccc(S(=O)(=O)NC(=O)NC2CCCC2)cc1
inactive: [1] | [19] | [3] | [4] | [5] | [6] | [7] | [8] | [9] | [10] | [11] | [12] | [13] | [14] | [15] | [16] | [20] | [17] | [18]

C1=CCC2CC=CC2C1 (stereo unspecified)
inactive: [1] | [19] | [3] | [4] | [6] | [8] | [10] | [11] | [13] | [14] | [15] | [16] | [20] | [17] | [18]
active: [12] 3.34 µM

CC(=O)O[C@@H]1CC2C3CCc4cc(OC(=O)c5ccccc5)ccc4C3CCC2(C)[C@H]1OC(C)=O (stereo partly specified)
inactive: [1] | [19] | [2] | [4] | [5] | [6] | [8] | [9] | [10] | [11] | [12] | [13] | [14] | [16] | [20] | [17] | [18]
